Structures can show the parent of a compound that is named as a salt.
What was measured:
Test in all cases: Euclidean distance of Cell Painting phenotypic profile (signed KS, 77 features) to DMSO centroid (dimensionless distance); 5 or 10 uM (library dependent); higher = stronger phenotypic change vs DMSO (phenoactivity)
Settings in all cases: 48 h
[1] = test system: 786-O
Procedure, shortened: (§1)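 Harmony extracted 77 features from 20X confocal images (9 fields/well) of stained cells, scoring each as a signed Kolmogorov-Smirnov statistic against same-plate vehicle wells. The cells, five cancer lines and a healthy fibroblast line, had received library compounds for 48 h at 10 or 5 uM depending on library, with 0.1% DMSO final. Phenoactivity is the Euclidean distance from each plate-position-corrected, correlation-weighted, top-dose replicate-averaged profile to the median vehicle profile.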

[2] = test system: A549
Procedure, shortened: as §1

[3] = test system: DU145
Procedure, shortened: as §1

[4] = test system: FB
Procedure, shortened: as §1

[5] = test system: HEPG2
Procedure, shortened: as §1

[6] = test system: OVCAR4
Procedure, shortened: as §1

Row | Compound | Euclidean distance [1] | Euclidean distance [2] | Euclidean distance [3] | Euclidean distance [4] | Euclidean distance [5] | Euclidean distance [6]
1 | CC(C)c1c(C(=O)Nc2ccccc2)c(-c2ccccc2)c(-c2ccc(F)cc2)n1CC[C@@H](O)C[C@@H](O)CC(=O)O [Atorvastatin Calcium] | 2.68 | 1.33 | 1.15 | 3.05 | 2.23 | 1.8
2 | O=C(O)Cc1ccccc1Nc1c(Cl)cccc1Cl [Diclofenac Epolamine] | 0.939 | 0.571 | 1.14 | 0.969 | 0.65 | 1.22
3 | Clc1ccc(COC(Cn2ccnc2)c2ccc(Cl)cc2Cl)cc1 (stereo unspecified) [Econazole] | 1.06 | 1.25 | 0.98 | 1.02 | 1.09 | 0.709
4 | CN1CCN(c2c(F)cc3c(=O)c(C(=O)O)cn4c3c2OCN4C)CC1 [Marbofloxacin] | 0.878 | 0.762 | 0.494 | 1.1 | 1.53 | 0.752
5 | O=C(O)/C=C/c1ccc(Cn2ccnc2)cc1 [Ozagrel sodium] | 1.06 | 1.08 | 1.01 | 1.07 | 1.03 | 0.564
6 | CO[C@@H]1[C@@H](O[C@@H]2O[C@H](C)[C@@H](O[C@H]3C[C@@](C)(O)[C@@H](O)[C@H](C)O3)[C@H](N(C)C)[C@H]2O)[C@@H](CC=O)C[C@@H](C)[C@@H](O[C@H]2CC[C@H](N(C)C)[C@@H](C)O2)/C=C/C=C/C[C@@H](C)OC(=O)C[C@H]1OC(C)=O [Acetylspiramycin (ASPM)] | 0.993 | 1.5 | 2.15 | 1.66 | 1.45 | 1.73
7 | CCC(=O)O[C@@H](O[P@](=O)(CCCCc1ccccc1)CC(=O)N1C[C@H](C2CCCCC2)C[C@H]1C(=O)O)C(C)C [Fosinopril Sodium] | 1.19 | 0.719 | 1.62 | 0.746 | 0.444 | 1.23
8 | Nc1nc(Cl)nc2c1ncn2[C@H]1C[C@H](O)[C@@H](CO)O1 [Cladribine] | 2.58 | 3.28 | 2.27 | 3.14 | 2.67 | 3.21
9 | Cc1ccc(S(=O)(=O)/C=C/C#N)cc1 | 1.7 | 1.37 | 1.36 | 3.14 | 2.05 | 2.5
10 | CCOC(=O)C1=C(COCCN)NC(C)=C(C(=O)OC)C1c1ccccc1Cl (stereo unspecified) [Amlodipine] | 0.785 | 0.917 | 0.877 | 1.06 | 1.06 | 0.837
11 | CN[C@@H]1[C@H](O)[C@H](NC)[C@H]2O[C@@]3(O)C(=O)C[C@@H](C)O[C@H]3O[C@@H]2[C@H]1O [Spectinomycin HCl] | 0.726 | 0.814 | 1.28 | 1.21 | 0.977 | 1.02
12 | CCN(CC)Cc1cc(Nc2ccnc3cc(Cl)ccc23)ccc1O [Amodiaquine] | 2.2 | 2.16 | 1.37 | 3.19 | 2.51 | 2.02
13 | O=C(Nc1ccc(-c2ccnc(Nc3ccc(N4CCOCC4)cc3)n2)cc1)C1CCCN1 (stereo unspecified) | 0.834 | 1.49 | 1.24 | 1.52 | 1.48 | 0.844
14 | COc1ccc2cc3[n+](cc2c1OC)CCc1cc2c(cc1-3)OCO2 [Berberine Sulfate] | 1.66 | 2.46 | 1.4 | 2.36 | 1.68 | 2.08
15 | CC(=O)O[C@H]1C[C@@H]2CC[C@@H]3[C@H](CC[C@@]4(C)[C@H]3C[C@H]([N+]3(C)CCCCC3)[C@@H]4OC(C)=O)[C@@]2(C)C[C@@H]1N1CCCCC1 [Vecuronium Bromide] | 1.85 | 1.53 | 1.34 | 1.07 | 0.966 | 1.28
16 | CC(=O)OC[C@H]1O[C@@H]([S-])[C@H](OC(C)=O)[C@@H](OC(C)=O)[C@@H]1OC(C)=O.CCP(CC)CC.[Au+] [Auranofin] | 5.67 | 4.89 | 6.36 | 6.74 | 3.39 | 5.08
17 | Clc1ccc(C(Cn2ccnc2)OCc2ccc(Sc3ccccc3)cc2)c(Cl)c1 (stereo unspecified) [Fenticonazole Nitrate] | 1.13 | 0.887 | 1.51 | 1.21 | 2.16 | 1.35
18 | O=C(Cc1ccc(-c2ccc(OCCN3CCOCC3)cc2)cn1)NCc1ccccc1 | 3.21 | 3.15 | 4.51 | 2.74 | 3.85 | 2.99
19 | C[C@@H](Oc1cc(-n2cnc3ccc(CN4CCN(C)CC4)cc32)sc1C(N)=O)c1ccccc1C(F)(F)F | 3.44 | 3.82 | 4.26 | 3.6 | 3.95 | 2.85
20 | O=C(O)c1ccc(C=C2SC(=S)N(c3cccc(C(F)(F)F)c3)C2=O)cc1 | 0.542 | 0.983 | 0.711 | 0.939 | 0.977 | 1.56
21 | Nc1nccc2c1ncn2C1C=C(CO)C(O)C1O (stereo unspecified) [3-Deazaneplanocin A (DZNeP)] | 2.28 | 1.27 | 1.19 | 2.71 | 1.23 | 1.72
22 | CC(C)(C)[N+]([O-])=Cc1ccc(S(=O)(=O)O)cc1S(=O)(=O)O | 1.04 | 1.8 | 0.995 | 1.52 | 1.43 | 1.57
23 | O=C1Nc2ccccc2C1=O [Isatin] | 0.739 | 1.21 | 1.26 | 1.29 | 1.03 | 1.39

Row | Compound | Euclidean distance [1] | Euclidean distance [2] | Euclidean distance [3] | Euclidean distance [4] | Euclidean distance [5] | Euclidean distance [6]
24 | CC1(C)S[C@@H]2[C@H](NC(=O)[C@H](N)c3ccc(O)cc3)C(=O)N2[C@H]1C(=O)O [Amoxicillin Sodium] | 1.03 | 1.17 | 1.56 | 1.06 | 1.08 | 1.78
25 | NC[C@H]1O[C@H](O[C@H]2[C@H](O)[C@@H](O[C@H]3O[C@H](CO)[C@@H](O)[C@H](N)[C@H]3O)[C@H](N)C[C@@H]2N)[C@H](N)C[C@@H]1O [Tobramycin] | 0.897 | 1.31 | 1.34 | 0.987 | 0.563 | 1.4
26 | Nc1ccc(S(=O)(=O)Nc2ncccn2)cc1 [Sulfadiazine] | 1.39 | 0.735 | 1.5 | 1.03 | 2.25 | 1.43
27 | Cc1ccccc1C(OCCN(C)C)c1ccccc1 (stereo unspecified) [Orphenadrine Citrate] | 1.08 | 0.794 | 1.23 | 0.881 | 2.08 | 1.07
28 | CN1CCN(CC/C=C2/c3ccccc3Sc3ccc(S(=O)(=O)N(C)C)cc32)CC1 [Thiothixene] | 2.81 | 2.33 | 2.21 | 2.69 | 3.3 | 2.03
29 | CCN(CC)CCOC(=O)c1ccc(N)cc1Cl [Chloroprocaine HCl] | 0.962 | 0.947 | 0.943 | 0.861 | 0.503 | 1.07
30 | Cc1nc2c([nH]1)-c1ccccc1N(C(=O)c1ccc(NC(=O)c3ccccc3-c3ccccc3)cc1)CC2 [Conivaptan HCl] | 1.3 | 1.1 | 1.42 | 1.28 | 1.72 | 1.57
31 | COC1=CC(=O)C[C@@H](C)[C@]12Oc1c(Cl)c(OC)cc(OC)c1C2=O [Griseofulvin] | 0.605 | 0.678 | 0.803 | 1.48 | 0.745 | 0.81
32 | CCN(CC)Cc1cc(Nc2ccnc3cc(Cl)ccc23)ccc1O [Amodiaquine dihydrochloride dihydrate] | 3.19 | 3.25 | 1.79 | 3.65 | 3.36 | 2.54
33 | O=C(CO)[C@@H](O)[C@H](O)[C@H](O)CO [Fructose] | 1.08 | 0.996 | 0.637 | 0.813 | 0.424 | 1.17
34 | C[C@@]1(C(=O)Nc2ccc(F)nc2)CCCN1c1nc(Nc2cc(C3CC3)n[nH]2)c2cccn2n1 | 2.52 | 3.2 | 3.3 | 3.23 | 2.63 | 3.61
35 | CC(C)(C)c1cnc(CSc2cnc(NC(=O)C3CCNCC3)s2)o1 | 2.67 | 3.69 | 2.93 | 3.38 | 2.81 | 3.27
36 | CN[C@@H]1[C@H](O[C@H]2[C@H](O[C@H]3[C@H](O)[C@@H](O)[C@H](NC(=N)N)[C@@H](O)[C@@H]3NC(=N)N)O[C@@H](C)[C@]2(O)CO)O[C@@H](CO)[C@H](O)[C@H]1O [Dihydrostreptomycin sulfate] | 0.936 | 1.12 | 0.563 | 1.25 | 0.549 | 1.33
37 | CS(=O)(=O)Nc1ccc([N+](=O)[O-])cc1Oc1ccccc1 [Nimesulide] | 1.43 | 1.21 | 0.674 | 1.03 | 1.82 | 1.8
38 | O=C(O)COc1nn(Cc2ccccc2)c2ccccc12 [Bendazac] | 1.07 | 0.905 | 1.13 | 1.39 | 0.558 | 1.32
39 | Nc1ccc2cc3ccc(N)cc3nc2c1 [Proflavine] | 3.98 | 3.75 | 4 | 4.15 | 4.17 | 4.45
40 | O=C(O)C(Cc1ccccc1[N+](=O)[O-])=NNc1nc(-c2ccc(Cl)c(Cl)c2)cs1 (mixture of isomers) | 0.716 | 1.16 | 0.992 | 2.32 | 0.514 | 0.642
41 | CC1(C)S[C@@H]2[C@H](NC(=O)[C@H](N)c3ccccc3)C(=O)N2[C@H]1C(=O)OCOC(=O)[C@@H]1N2C(=O)C[C@H]2S(=O)(=O)C1(C)C [Sultamicillin Tosylate] | 1.06 | 1.18 | 0.926 | 1.01 | 0.775 | 0.992
42 | CO[C@H]1C[C@@H]2CC[C@@H](C)[C@@](O)(O2)C(=O)C(=O)N2CCCC[C@H]2C(=O)O[C@H]([C@H](C)C[C@@H]2CC[C@@H](OP(C)(C)=O)[C@H](OC)C2)CC(=O)[C@H](C)/C=C(\C)[C@@H](O)[C@@H](OC)C(=O)[C@H](C)C[C@H](C)/C=C/C=C/C=C/1C [Ridaforolimus (Deforolimus. MK-8669)] | 2.74 | 1.98 | 1.3 | 2.88 | 1.37 | 2.04
43 | CCCCC1OC(=O)c2ccccc21 (stereo unspecified) [3-n-Butylphathlide] | 1.36 | 0.948 | 0.834 | 1.38 | 0.575 | 1.15
44 | CC(C)c1ccc2oc3nc(N)c(C(=O)O)cc3c(=O)c2c1 [Amlexanox] | 0.725 | 0.9 | 0.886 | 0.891 | 0.909 | 0.738
45 | O=C(O)/C=C/c1ccc(Cn2ccnc2)cc1 [Ozagrel] | 1.04 | 0.773 | 1.51 | 0.921 | 0.736 | 1.43
46 | CCC(=O)O[C@@H]1CC(=O)O[C@H](C)C/C=C/C=C/[C@H](O)[C@H](C)C[C@H](CC=O)[C@H](O[C@@H]2O[C@H](C)[C@@H](O[C@H]3C[C@@](C)(O)[C@@H](OC(=O)CC)[C@H](C)O3)[C@H](N(C)C)[C@H]2O)[C@H]1OC [Midecamycin] | 0.98 | 1.59 | 0.874 | 1.31 | 1.08 | 1.07

From the supplement of paper PMC10127200
